Laboratory results taken from PubChem BioAssay AID588499 (NMMLSC, 2011).
The campaign covered roughly 360,000 compounds. About 610 (0.17%) were called active. About 2% were inconclusive and are not listed. Only a selection was taken, and actives are over-represented in it overall. A number with no mark means an inactive call. Cut-off read from the data, not from the text of the source: active = inhibition above about 30%; inconclusive = no clear call, values can overlap the other calls; inactive = below that.

What follows are compounds tested on Botulinum neurotoxin type A light chain protease (Clostridium botulinum A str. ATCC 3502) (assay: BoNT/A light chain protease inhibitors, primary screen, biochemical, flow cytometry, MLPCN library (AID 588499; note: plate controls were buffer without enzyme for full effect and enzyme alone for no effect)). Settings: multiplex microsphere protease substrate cleavage, at 10 µM, stronger effect = higher value.
Work on `CCCOc1cccc(C(=O)Nc2ccccc2C(=O)N2CCN(C)CC2)c1` yielded an inhibition of -2.3%. `CC(C)(C)CC(=O)Nc1nc(C(N)Cc2ccc(C(F)(F)F)cc2)cs1` (stereo not drawn) gave an inhibition of -0.5%. For `NC(=O)c1ccc(N2CCCC2)nc1`, the inhibition was 0.8%. With `CCOc1ccc(C(C)=O)cc1COC(=O)CNC(=O)c1cccs1` the inhibition was -0.9%. In the case of `CCCSc1nc2sc3c(c2c(=O)n1-c1ccc(OC)cc1)CCN(C)C3`, the inhibition is reported as 49.9% (active). `NS(=O)(=O)c1ccc(-c2ccc(/C=C3\SC(=O)NC3=O)o2)cc1` was tested, and the inhibition was 0.3%. Compound `Cc1nn(-c2ccc(F)cc2)c(Cl)c1/C=C(/CCC(=O)O)c1nc2ccccc2s1` has an inhibition of -0.5%. In the case of `Cc1ccc(S(=O)(=O)N2CC[C@H]3[C@@H](C2)C(=O)C[C@@H](c2ccccc2)N3S(=O)(=O)c2ccc(C)cc2)cc1`, the inhibition is reported as -0.4%. Work on `O=C1[C@@H]2C(c3cccnc3)=NO[C@@H]2C(=O)N1c1ccc(Cl)cc1Cl` yielded an inhibition of -0.1%. For `C#CCNC(=O)C[C@@H]1C[C@@]2(C(=O)OCC)CCCC=C2N(Cc2ccco2)C1=O`, the inhibition was -1.2%. Work on `Cc1ccc2[nH]c(C(=O)O)c(NC(=O)c3ccccc3[N+](=O)[O-])c2c1` yielded an inhibition of 0.9%. Work on `Cc1c(CC(=O)N2CCN(C(=O)C3COc4ccccc4O3)CC2)c(=O)oc2c(O)c(O)ccc12` (stereo not drawn) yielded an inhibition of 3.7%. For `O=C(OCC(=O)c1c[nH]c2ccccc12)c1cccc(O)c1`, the inhibition was 0.8%. `CN(C(=O)CCn1c(=S)oc2ccccc21)C1CCCCC1` was tested, and the inhibition was 0.7%. For `CCOC(=O)C1CCN(C(=O)Cc2c(C(=O)O)[nH]c3ccccc23)CC1`, the inhibition was -4.4%. With `Cc1nc(C(F)(F)F)ccc1C(=O)N1CCC1(C)C(=O)NS(=O)(=O)c1ccccc1` (stereo not drawn) the inhibition was -0.7%. For `CSCC[C@H](NC(=O)NCCc1ccc(F)cc1)C(=O)O`, the inhibition was 0%. `NC(CSC12CC3CC(CC(C3)C1)C2)C(=O)O` (stereo not drawn) showed an inhibition of 1.6%. Work on `C[C@H](CO)N1C[C@H](C)[C@@H](CN(C)C(=O)C2CCCCC2)OCc2cnnn2CCCC1=O` yielded an inhibition of -0.2%. `CC(C)C[C@@H](COCc1ccc(Cl)cc1)N1CCN(C(=O)c2ccc(Cl)cc2Cl)CCC1=O` was tested, and the inhibition was -0.6%. In the case of `C[C@H]1COc2cc(N3CCSCC3)ccc2S(=O)(=O)N1`, the inhibition is reported as 1.1%. In the case of `Cc1onc(-c2c(F)cccc2Cl)c1C(=O)OCC(=O)N1C(C)CCCC1C` (stereo not drawn), the inhibition is reported as 0.1%. In the case of `COc1ccc(CCNC(=O)C2CC3Cn4c(nc5cc(C)c(C)cc54)C3N2C)cc1` (stereo not drawn), the inhibition is reported as -0.2%. `Nc1nc2c(ncn2[C@@H]2O[C@H](CNCc3ccc(OCCCN4CCOCC4)cc3)[C@@H](O)[C@H]2O)c(=O)[nH]1` was tested, and the inhibition was -0.1%. Work on `COc1cccc(-c2cc3nc4c(c(N5CCC6(CC5)OCCO6)n3n2)CCCC4)c1` yielded an inhibition of 0.1%. `CC(=O)Nc1ccc(NC(=O)C(C)n2c3ccccc3c3nc(=O)cc(C)n32)cc1` (stereo not drawn) was tested, and the inhibition was -0.3%. For `c1csc(-c2nnc(COc3ccc4c(c3)OCO4)o2)c1`, the inhibition was -0.4%. Work on `Oc1cccc(CCc2ccccn2)c1` yielded an inhibition of -0.4%. Compound `COc1cc(-c2nnc(Cn3cc(C(F)(F)F)ccc3=O)o2)cc(OC)c1OC` has an inhibition of 0.9%. With `O=C(COC(=O)CC1CC2CCC1C2)NC(=O)NC1CCCC1` (stereo not drawn) the inhibition was 0.7%. `CCc1ccc(CCC(=O)Nc2ccc(S(N)(=O)=O)cc2)o1` was tested, and the inhibition was 0.3%. With `CCC(=O)N(C)C(c1ccccc1Cl)c1nnnn1-c1c(C)cccc1C` (stereo not drawn) the inhibition was -0.4%. For `Cc1ccc(SCC2=NNC(=O)C2)cc1`, the inhibition was 0.6%. In the case of `Cc1cc([N+](=O)[O-])nn1Cc1ccc(F)cc1`, the inhibition is reported as -0.3%. For `COc1ccc(NC(=O)COc2ccc(C(=O)c3ccc(F)cc3)cc2)cc1S(N)(=O)=O`, the inhibition was -1%. `O=C(NCc1ccco1)C(=O)c1cn(CC(=O)N2CCCCCC2)c2ccccc12` gave an inhibition of 10.2%. For `CCc1[nH]nc(C(=O)N2CCCC(CO)(Cc3ccc(F)cc3F)C2)c1C` (stereo not drawn), the inhibition was 0.2%. `COc1ccc(NC(=O)NN2CCN(C)CC2)c(OC)c1` gave an inhibition of -3.1%. Work on `COC(=O)[C@]12CCCCC=C1N(Cc1ccco1)C(=O)[C@H](CC(=O)NCC1CCCCC1)C2` yielded an inhibition of -1.1%. For `Cc1ccc2nc(-c3ccccc3)c(CC3CCCCC3)n2c1`, the inhibition was 1.4%. With `COC(=O)c1ccc(CNC(=O)c2ccc(S(=O)(=O)N3CCCCCC3)cc2)cc1` the inhibition was 0.1%. Compound `COc1ccc(/C=C/C(=O)c2c(O)cc(OC)cc2OC)cc1` has an inhibition of -0.9%. `CCc1nc2c(OCCOc3ccccc3)cccn2c1N(C)C(=O)c1ccccc1F` showed an inhibition of -0.2%. `Cc1ccc(C)c2[nH]c(=O)c(CCNC(=O)c3cccs3)cc12` gave an inhibition of -0.5%. `Cc1c(Cl)cccc1NC(=S)NCc1ccc2c(c1)OCO2` was tested, and the inhibition was -1.1%. Compound `CN(C(=O)CSc1nnc(-c2n[nH]c3ccccc23)o1)c1ccccc1` has an inhibition of 0.1%. Compound `Cc1ccc(SCC(=O)NNC(=O)c2ccc(S(C)(=O)=O)cc2)cc1` has an inhibition of 0.3%. With `COc1ccc(CCNC(=S)N2CCN(S(=O)(=O)c3ccc(F)cc3)CC2)cc1` the inhibition was 0.6%. In the case of `O=c1cnnc(Nc2ccccc2F)[nH]1`, the inhibition is reported as -1.3%. Work on `Cc1cc(Br)ccc1NC(=O)CCCOc1cc(=O)n(C)c2ccccc12` yielded an inhibition of 0%. `CC1CCc2c(sc3nc4n(c(=O)c23)CCS4)C1` (stereo not drawn) was tested, and the inhibition was 52.4% (active). Work on `C[C@@H]1CN([C@@H](C)CO)C(=O)CCCn2nncc2CO[C@@H]1CN(C)S(=O)(=O)c1ccc(-c2ccccc2)cc1` yielded an inhibition of -0.4%. With `O=C1OCC2=C1C(c1ccccc1)CC(=O)N2c1cccc(F)c1` (stereo not drawn) the inhibition was -1.3%. Compound `CC1(C(=O)NS(=O)(=O)c2ccc(Cl)cc2)CCN1C(=O)CC1CCCC1` (stereo not drawn) has an inhibition of -0.4%. In the case of `COC1=NC2=NCCN2C(OC)=N1`, the inhibition is reported as -0.5%. `CN1CC(c2ccccc2)C2(COc3ccccc3C2=O)C12C(=O)Nc1ccccc12` (stereo not drawn) showed an inhibition of -0.4%. `COc1ccc(C2CC(c3cccs3)=NN2C(=O)CSc2nncs2)cc1OC` (stereo not drawn) was tested, and the inhibition was 0.2%. `Cc1cc2cc(CNC(=O)c3cccs3)ccc2[nH]1` was tested, and the inhibition was 75.4% (active). In the case of `CCOC(=O)N(C)c1c(CC)nc2c(OCc3ccccc3C(=O)OC)cccn12`, the inhibition is reported as -0.1%. In the case of `Cc1ccc(-c2nc(-c3cccnc3)sc2CC(=O)Nc2ccc(C)c(Cl)c2)cc1`, the inhibition is reported as 51.4% (active). With `Nc1nonc1-n1nnc(C(=O)N/N=C/c2cc(Br)ccc2O)c1CSC1=NCCS1` the inhibition was 0.6%. `Nc1ncnc2c1cnn2C1CC(O)C(CO)O1` (stereo not drawn) was tested, and the inhibition was 0.6%. `Cc1ccccc1S(=O)(=O)NC(=O)C1(C)CCN1C(=O)C1(c2ccc(Cl)cc2)CC1` (stereo not drawn) gave an inhibition of -0.5%. `CCc1oc(-c2ccc(OC)cc2)c(C(=O)OCCCCCO)c1C(C)OCCO` (stereo not drawn) gave an inhibition of 0.8%. `O=C(NCc1ccccc1)C1c2ccccc2OCC(=O)N1C1CC1` (stereo not drawn) was tested, and the inhibition was 0%. In the case of `CCN(CC)C(=O)C(C)N1c2cccc3cccc(c23)S1(=O)=O` (stereo not drawn), the inhibition is reported as 0.5%. `CCOc1ccc(-n2c(SCC(=O)OC)nc3sc4c(c3c2=O)CCN(C)C4)cc1` gave an inhibition of 26.5%. In the case of `COc1ccc(C(=O)Nc2nc(-c3ccc(OC)cc3)c(-c3ccc([N+](=O)[O-])cc3)s2)cc1`, the inhibition is reported as 40.2% (active). Work on `Cc1onc(-c2ccccc2Cl)c1C(=O)N(Cc1ccc(N(C)C)cc1)C(C)C` yielded an inhibition of -3.2%. `CCOc1ncccc1C(=O)OCC(=O)NC1CC1` showed an inhibition of -0.4%. With `CCOC(=O)c1ccn(-c2nc(-c3ccco3)cc(C(F)(F)F)n2)n1` the inhibition was 0.1%. Compound `CCC(C)C(N=C1NS(=O)(=O)c2ccccc21)C(=O)N1CCC(C)CC1` (stereo not drawn) has an inhibition of -2.7%. With `COc1cccc(C=CC(=O)C=CC=Cc2ccccc2)c1` the inhibition was 0.9%. For `COc1cc(/C=C2\SC(=S)N(Nc3ncc(C(F)(F)F)cc3Cl)C2=O)cc(OC)c1OC`, the inhibition was 82.7% (active). In the case of `CN1C(=O)/C(=C\c2ccc(-c3ccccc3)o2)SC1=S`, the inhibition is reported as 66.9% (active). In the case of `CCSc1nc2sc3c(c2c(=O)n1-c1ccc(C)cc1)CCN(C)C3`, the inhibition is reported as 9.9%. For `CNC(=O)Nc1cc(C(C)(C)C)no1`, the inhibition was 0%. `COc1cc(C(=O)NCc2cc3cc(Cl)ccc3n2C)cc(OC)c1OC` was tested, and the inhibition was 0.3%. `CC(C(=O)NC1CCS(=O)(=O)C1)N1C(=O)/C(=C/c2ccc(Cl)cc2)SC1=S` (stereo not drawn) was tested, and the inhibition was 2.3%. In the case of `Cc1cccc2cc3c(N)c(C(=O)N4CCCc5ccccc54)sc3nc12`, the inhibition is reported as 54.5% (active). `O=C(Cn1cnc2c(OCc3ccccc3)ncnc21)NCc1nc2ccccc2[nH]1` was tested, and the inhibition was -0.1%. `Cn1c(NN)nc2sc3c(c2c1=O)CCC3` gave an inhibition of -1.4%. In the case of `CCCCN1C(=O)C(CC(=O)NCc2cccs2)CC(C(=O)N2CCCCCC2)=C1C` (stereo not drawn), the inhibition is reported as 0%. `CCOC(=O)C1=C(C)NC2=C(C(=O)CC(C)(C)C2)C1c1ccsc1` (stereo not drawn) showed an inhibition of 1.6%. Work on `CN(C(=O)COC(=O)c1cc(=O)[nH]c2ccccc12)C1CCCCC1` yielded an inhibition of 2.1%. In the case of `COc1ccc(C(=O)c2c(C)c(CCC#N)n3ccccc23)c(OC)c1`, the inhibition is reported as 0.8%. `CC1=CCC2C(=O)N(c3cccc(C(=O)NC(C)c4ccccc4)c3)C(=O)C2C1` (stereo not drawn) was tested, and the inhibition was -3.1%. `COc1ccc(C(NC(=O)C2CCN(CCCc3ccccc3)CC2)c2cccs2)cc1` (stereo not drawn) showed an inhibition of -0.5%.
